# KB-V1 MDR tox – qHTS assay for MDR1-selective chemotherapeutics: Primary screen using the drug-selected MDR subline cells KB-V1; KB-V1 MDR cells viability, CellTiter-Glo, 72 h; Potency, µM (series often up to 46.1 µM), actives largely listed as cytotoxic; 400,000 tested, 3.4% active; AID 1347076, 2019; also: % is scaled to controls: 0 for no effect and ±100 for the full control effect; nearly all actives have a fitted effect of over 60% in size
#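 Cytotoxicity toward P-gp-expressing KB-V1 cells was determined as loss of CellTiter-Glo luminescence after 72 h at 37 degrees C. Compounds were tested in quantitative HTS format across a concentration range, with curves fitted to normalized data.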
# SW480 rerep – A quantitative high throughput screen for small molecules that induce DNA re-replication in SW480 colon adenocarcinoma cells; SW480 DNA re-replication, Hoechst DNA content imaging, 48 h; Potency, µM (top dose mostly 46.1 µM), inactives show top-dose re-replication activation, usual class: activators; 340,000 tested, 1.8% active; AID 624297, 2012; also: % of control where 0% means no effect; nearly all actives have a fitted effect of over 55% in size
#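 Cells (250 per well) received 23 nL compound or DMSO by pin tool and were kept 48 hr at 37 C, 5% CO2. Nuclei were then stained with Hoechst for 40 min and scanned for DNA content.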
# TSG101-PTAP inh – qHTS Assay for Iinhibitors of HIV-1 Budding by Blocking the Interaction of PTAP/TSG101; Tumor susceptibility gene 101 protein (Homo sapiens), Q99816; Fluorescence polarization, FITC-PTAP peptide / Tsg101 binding; Potency, µM (top dose mostly 115 µM), without a hit: at the highest dose activity change, negative = inhibition, actives largely listed as inhibitors; 340,000 tested, under 10 active; AID 493005, 2010; active = well fitted inhibition curve with a large enough effect in the main read-out, with a control signal flat, not every such curve was filed as active; inconclusive = small, poorly fitted or top-dose-only effect, or effect the other way, or a change in a side signal; inactive = no such curve, though single readings can be large or run the other way; also: % of control where 0% means no effect
# Target sequence (Q99816 whole entry, looked up): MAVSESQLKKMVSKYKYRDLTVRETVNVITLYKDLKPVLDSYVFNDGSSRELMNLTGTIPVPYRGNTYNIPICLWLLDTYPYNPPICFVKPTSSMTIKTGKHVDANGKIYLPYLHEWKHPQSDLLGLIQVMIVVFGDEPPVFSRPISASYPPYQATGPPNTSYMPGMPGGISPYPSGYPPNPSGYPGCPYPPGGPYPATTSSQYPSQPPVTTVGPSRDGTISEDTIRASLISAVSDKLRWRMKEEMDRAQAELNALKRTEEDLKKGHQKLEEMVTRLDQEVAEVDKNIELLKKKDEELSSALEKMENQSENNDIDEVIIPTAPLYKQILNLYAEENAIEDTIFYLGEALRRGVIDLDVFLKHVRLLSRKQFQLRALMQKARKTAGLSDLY
#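 Steps: Tsg101 binding domain dispensed (10 uM final), compounds pinned in DMSO, FITC-labeled PTAP-motif peptide added (50 nM final); after 20 min binding at room temperature, polarization measured.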
# KB-3-1 tox – qHTS assay for MDR1-selective chemotherapeutics: Primary screen using the parental adenocarcinoma cell KB-3-1. KB-3-1 viability, CellTiter-Glo ATP luminescence, 72 h. Potency, µM (top dose mostly 46.1 µM), most hits filed as cytotoxic. 400,000 tested, 1.4% active; also: % is scaled to controls: 0 for no effect and ±100 for the full control effect; nearly all actives have a fitted effect of over 60% in size
#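 Using CellTiter-Glo luminescence, growth of non-resistant KB-3-1 adenocarcinoma cells is assessed 72 h after pin-tool compound addition at 37 °C. Normalized responses across the concentration series yield fitted curves.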
# PINK1 expr mod – A Quantitative High throughput Screen to Identify Chemical Modulators of PINK1 Expression. PINK1 immunofluorescence, high-content cytometry, 24 h. Potency, µM (highest dose often 76.6 µM), for the others: top-dose activation (PINK1 increase), usual class: activators. 410,000 tested, 0.2% active. AID 624263, 2012; active = well fitted activation curve with a large enough effect; inconclusive = small, poorly fitted or top-dose-only effect; cell line not stated here; also: % of control where 0% means no effect; nearly all actives have a fitted effect of over 65% in size
#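 Stable cell line, 250 cells/well, 12 h attachment; compounds pinned at 5 concentrations, 24 h; CCCP control. Fixed with nuclear dye, primary antibodies 12 h at 10 degrees C, secondary plus cell stain; laser-scanning cytometer read.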
# MCF10A rerep – A quantitative high throughput screen for small molecules that induce DNA re-replication in MCF 10a normal breast cells. MCF 10A DNA re-replication, Hoechst nuclear intensity, 48 h. Potency, µM (series often up to 46.1 µM), for the others: top-dose activity, positive = re-replication, hits mostly activators. 350,000 tested, 2.9% active. AID 624296, 2012; also: % of control where 0% means no effect; nearly all actives have a fitted effect of over 50% in size
# * marks the source's active call; other numbers are inactive results; i = inactive; ? = inconclusive; nt = no result shown; [ ] = dose if it differs, or a comment. In the library only some 6.8% were active in any assay of this set; here they are far more common. Unless noted, calls follow the shape of the dose curve; as a rule, active = well fitted curve in the direction sought with a large enough effect; inconclusive = small, poorly fitted or top-dose-only effect, or another doubt; inactive = no such curve, though single readings can be large; an effect the other way counts as inactive or inconclusive. Potency is read from the fitted curve at half-maximal effect.
SMILES,KB-V1 MDR tox,SW480 rerep,TSG101-PTAP inh,KB-3-1 tox,PINK1 expr mod,MCF10A rerep
O=C(Nc1ccc2nn(-c3ccc(F)cc3)nc2c1)c1cccc2c(Cl)cccc12,i,nt,nt,i,0%,nt
Cc1ccc(N2CC(C(=O)Nc3ccccc3C(=O)NC3CCCCC3)CC2=O)cc1 (stereo not given),3.7µM*,0%,-2%,i,-1%[38.3 µM],10%
O=C1CCC[C@@H]2C[C@@]3(C[C@@H]4CCN1[C@H]24)Nc1cc([N+](=O)[O-])ccc1NC3=NCc1ccccc1,i,nt,nt,i,nt,nt
CCOC(=O)c1c(C)n(-c2ccc(C)cc2)c2c(C(C(C)=O)C(=O)O)c(Br)c(O)c(O)c12 (stereo not given),i,?,-6%,i,-2%,30%
Cc1ccccc1NC(=O)c1cccc(NC(=O)c2ccco2)c1,i,-12%,-3%,i,1%,-2%
CCCNC(=O)Nc1cc(C(=O)NCc2cccc(OCC)c2)ccc1N1CCCC1,i,nt,nt,i,-1%,nt
Cc1cccc(NC(=O)Nc2nnc(N(C)C3CCCCC3)s2)c1C,i,nt,nt,i,4%,nt
COc1ccccc1-c1ccnc(-n2ncc(C(=O)NCCc3ccccn3)c2C)n1,nt,nt,nt,nt,0%,nt
COc1ccc(Nc2nc(N)c([N+](=O)[O-])c(NC3CCCCC3)n2)cc1,?,?,-1%,i,-3%,16µM*
CC1CCN(S(=O)(=O)c2ccc3c(c2)CCN3C(=O)Nc2ccccc2Br)CC1,nt,nt,nt,nt,1%,nt
Cc1ccc(-n2nnnc2SCC(=O)N2CCc3ccccc3C2)c(C)c1,7.3µM*,9%,nt,i,-8%[38.3 µM],-3%
Cc1cc2c(n1-c1ccc(C(=O)NCCc3ccc(Cl)cc3)cc1)CCCC2,i,nt,nt,i,2%,nt
CCOC(=O)C1CCCN(S(=O)(=O)c2ccc(OC)c3ccccc23)C1 (stereo not given),?,3%,-8%,?,4%,5%
N#Cc1cnn2c(-c3ccc(Cl)cc3Cl)ccnc12,16µM*,-11%,0%,i,0%,8%
CCOc1cccc(C(=O)Nc2ccc(-c3nc4ncccc4o3)cc2C)c1,i,nt,nt,i,-1%,nt
COc1ccc(-n2nnnc2SC(C)C(=O)NC2CCCC2)cc1 (stereo not given),i,-5%,0%,i,4%,-5%
COc1ccc(C(CNC(=O)c2cccc(NC(=O)c3cccs3)c2)N2CCCC2)cc1 (stereo not given),21µM*,-5%,-3%,i,4%,4%
Oc1ccccc1C=NNC(=S)NN=Cc1ccccc1O,?,3.7µM*,-3%,?,3%,18µM*
CCSc1nnc(NC(=O)[C@@H](NC(=O)c2cccc(C)c2)C(C)C)s1,8.2µM*,13%,-10%,i,2%,?
Cc1ccc(SC(C)C(=O)Nc2ccccc2-c2ccccc2)cc1 (stereo not given),21µM*,?,1%,i,?,20%
CC1=CC(C)(C)Nc2ccc(C)cc21,i,-4%,-2%,i,1%[38.3 µM],-3%
CC(=O)NC(c1ccc(N(C)C)cc1)c1cc(Cl)c2cccnc2c1O (stereo not given),?,nt,nt,3.3µM*,4%,nt
O=C(CNS(=O)(=O)c1ccc(Br)s1)NCc1ccccc1,i,2.8µM*,-5%,i,-3%,?
CCCOc1cccc(-c2nn(-c3ccccc3)cc2/C=C(\C#N)C(=O)NCCCn2ccnc2)c1,18µM*,?,1%,i,1%,?
CC(=O)c1c(C)[nH]c(C(=O)OCC(=O)Nc2ccc3c(c2)OCCO3)c1C,21µM*,-7%,-3%,?,3%,2%
COc1ccc(OC)c(NC(=O)CN(Cc2ccc(F)cc2)C2CCCCC2)c1,?,1%,-1%,16µM*,12%,18µM*
COc1ccc(Nc2nnc(-c3ccc(C)c(S(=O)(=O)N4CCOCC4)c3)c3ccccc23)cc1,?,nt,nt,i,7%,nt
COc1ccc(C)cc1Nc1cc(C)nc2nc(C)nn12,?,?,-4%,8.2µM*,3%,24%
